Source: PubChem (National Center for Advancing Translational Sciences (NCATS))
This is a sample that favours compounds with a hit; in the whole collection about 12% have one here.
VP16 counter: counter-screen for ROR gamma inhibitors: Gal4-VP16 reporter; 3.5% of 310,000 active; AID 2546; Drosophila S2 Gal4-VP16 UAS-luciferase, luminescence, 20 h; Potency, µM (titrated, usually from 53.6 µM), inactives show at the top dose activity, negative = inhibition, hits mostly inhibitors;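 also: Gal4-VP16 expression switched on by copper sulfate through the metallothionein promoter; nearly all actives have a fitted effect of over 50% in size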
PLK1 PBD block: blocks phosphopeptide binding to human PLK1 polo-box domain; Potency, µM, for inactives: max response, negative = inhibition, actives largely listed as inhibitors; 2.8% of 360,000 active; Plk1 PBD binding of FITC phosphopeptide, fluorescence polarization; P53350; also: series mostly up to about 57 µM; nearly all actives have a fitted effect of over 65% in size
Target sequence (P53350 whole entry, looked up, the tested form may be a part): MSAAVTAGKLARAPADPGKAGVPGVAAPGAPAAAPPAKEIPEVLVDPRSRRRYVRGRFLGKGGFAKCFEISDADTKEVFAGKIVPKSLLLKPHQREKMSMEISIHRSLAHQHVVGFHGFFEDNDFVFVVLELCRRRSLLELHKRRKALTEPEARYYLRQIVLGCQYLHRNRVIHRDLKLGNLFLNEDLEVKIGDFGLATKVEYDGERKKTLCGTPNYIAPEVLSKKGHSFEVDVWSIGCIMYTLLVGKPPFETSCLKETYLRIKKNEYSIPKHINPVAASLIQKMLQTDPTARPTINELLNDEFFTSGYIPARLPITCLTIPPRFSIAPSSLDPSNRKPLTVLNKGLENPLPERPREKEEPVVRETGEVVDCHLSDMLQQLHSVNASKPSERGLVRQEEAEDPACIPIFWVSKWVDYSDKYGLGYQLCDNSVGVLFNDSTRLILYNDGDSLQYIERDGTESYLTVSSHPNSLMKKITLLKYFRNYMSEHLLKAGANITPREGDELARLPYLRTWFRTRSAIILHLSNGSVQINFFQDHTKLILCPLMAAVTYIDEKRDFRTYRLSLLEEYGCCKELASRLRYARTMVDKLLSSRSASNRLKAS
RORgamma inh: ROR gamma (mouse) transcription inhibition. Potency, µM (highest dose often 53.6 µM), inactives show top-dose activity change, negative = inhibition, hits mostly inhibitors. Drosophila S2 Gal4-RORgamma UAS-luciferase reporter, 20 h. 5.4% of 310,000 active; also: nearly all actives have a fitted effect of over 60% in size
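Schneider cells (Drosophila), stable Gal4 DBD–ROR gamma + UAS-luc; 1 hr cmpd preincubation; Cu2+ induction 700 uM final; 20 hr ambient; luminescence.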
Sfp PPTase inh: inhibitors of Bacillus subtilis Sfp phosphopantetheinyl transferase; 3.5% of 310,000 active; Potency, µM, without a hit: largest response in the series, negative = inhibition, usual class: inhibitors; AID 1490; Q9F4F7; Biochemical Sfp PPTase activity, qHTS;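 also: the enzyme is Sfp with the accession as filed and its product quenches rhodamine fluorescence; 0% = enzyme reaction without inhibitor and -100% = no enzyme wells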
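Sfp 15 nM + cpd, 15 min RT; start w/ rhodamine-CoA 5 uM, BHQ-2-YbbR 12.5 uM (final); 50 mM Hepes pH 7.6, 10 mM MgCl2, 0.01% NP-40, 0.01% BSA; read 525/598 nm at 0 and 30 min.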
ALDH1A1 block: inhibitors of human aldehyde dehydrogenase 1A1 | Purified ALDH1A1, NADH fluorescence, propionaldehyde substrate | Potency, µM (doses to about 75.3 µM), inactives show top-dose activity, negative = inhibition, actives largely listed as inhibitors | 7.3% of 220,000 active | AID 1030; active = well fitted inhibition curve with a large enough effect, not every such curve was filed as active; inconclusive = small, poorly fitted or top-dose-only effect, or another doubt; inactive = no such curve, though single readings can be large or run the other way;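 also: plate controls were no enzyme wells and a reference inhibitor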
The depositor's hits bear a star; [ ] = another dose, or the depositor's remark. Unless noted, calls follow the shape of the dose curve; as a rule, active = well fitted curve in the direction sought with a large enough effect; inconclusive = small, poorly fitted or top-dose-only effect, or another doubt; inactive = no such curve, though single readings can be large; an effect the other way counts as inactive or inconclusive. Unless noted, % is scaled to controls: 0 for no effect and ±100 for the full control effect; potency is read from the fitted curve at half-maximal effect.

What do the screens show for `COc1ccc(-n2c(=S)[nH]c3cc(C(=O)N(C)Cc4ccccc4)ccc3c2=O)cc1`?
VP16 counter: inconclusive; PLK1 PBD block: 2%; RORgamma inh: 7.9µM*; Sfp PPTase inh: 2%

Results for COc1ccc(S(=O)(=O)N2CCN(C(=O)C3COc4ccccc4O3)CC2)cc1 (centres undefined) ?
PLK1 PBD block: 11µM*

What do the screens show for `CC(C)(C)c1ccc(C(=O)NCCOc2ccccc2F)cc1`?
VP16 counter: 6.3µM*; PLK1 PBD block: 2%; RORgamma inh: 7.1µM*; Sfp PPTase inh: 4%

How did O=C(CSc1ncccc1C(=O)O)NC1CCCCCCC1 do in these assays?
VP16 counter: 1%; PLK1 PBD block: 27µM*; RORgamma inh: -25%; Sfp PPTase inh: 13%

Results for CC(C)(C)c1ccc(S(=O)(=O)Nc2ccc(C(O)(C(F)(F)F)C(F)(F)F)cc2)cc1 ?
PLK1 PBD block: -13%

What do the screens show for `CCOC(=O)C(C#N)=C1CCN(Cc2ccccc2)CC1`?
VP16 counter: -12%; PLK1 PBD block: -16%; RORgamma inh: -8%; Sfp PPTase inh: 11%

Results for NS(=O)(=O)c1cc(C(=O)OCC(=O)c2ccccc2)c(Cl)cc1Cl ?
VP16 counter: 4%; PLK1 PBD block: -5%; RORgamma inh: 21%; Sfp PPTase inh: 5%; ALDH1A1 block: 16µM*

How did O=C(O)c1[nH]c2ccccc2c1C(c1cc(Br)ccc1O)c1c(C(=O)O)[nH]c2ccccc12 do in these assays?
VP16 counter: -9%; PLK1 PBD block: 17µM*; RORgamma inh: 6%; Sfp PPTase inh: 8%

Results for COc1ccc(-c2oc3ccccc3c2C(=O)OCc2ccccc2)cc1 ?
VP16 counter: 17%; PLK1 PBD block: 24µM*; RORgamma inh: 16%; Sfp PPTase inh: 4%

How did Cc1cccc(NC(=S)NCC23C=CC(O2)C2C(=O)N(c4ccc(Cl)cc4)C(=O)C23)c1 (centres undefined) do in these assays?
VP16 counter: inconclusive; PLK1 PBD block: -13%; RORgamma inh: -13%[10 µM]; Sfp PPTase inh: 35µM*; ALDH1A1 block: 1.4µM*

What do the screens show for `Cc1ccc([C@H]2C(C(=O)O)=CC[C@@H](c3ccc(C(C)C)cc3)N2S(=O)(=O)c2ccc(C)cc2)cc1`?
PLK1 PBD block: 24µM*

How did CCC(C)c1ccc(NC(=S)Nc2ccc(OC)cc2)cc1 (centres undefined) do in these assays?
VP16 counter: 5.6µM*; PLK1 PBD block: -3%; RORgamma inh: 7.1µM*; Sfp PPTase inh: 9%; ALDH1A1 block: inconclusive

What do the screens show for `CC1(C(=O)NCc2ccco2)Cc2c(-c3cccc(C(N)=O)c3)ccnc2O1` (centres undefined)?
PLK1 PBD block: 0%

Results for CC(=O)Nc1ccc(NS(=O)(=O)c2ccc(Cl)s2)cc1 ?
VP16 counter: 7%; PLK1 PBD block: 11%; RORgamma inh: 16%; Sfp PPTase inh: 8%; ALDH1A1 block: 0%

How did O=C(Nc1nnc(-c2ccncc2)s1)C1CCCO1 (centres undefined) do in these assays?
VP16 counter: 9%; PLK1 PBD block: 21µM*; RORgamma inh: 12%; Sfp PPTase inh: -58%; ALDH1A1 block: inconclusive

How did N#Cc1ccc2c(c1)C[C@]1(c3ccsc3)Oc3c(c(=O)oc4ccccc34)C2O1 do in these assays?
VP16 counter: -4%[10 µM]; RORgamma inh: inconclusive; Sfp PPTase inh: -16%

What do the screens show for `C=CCn1c(-c2cc(OC)cc(OC)c2)n[nH]c1=S`?
VP16 counter: inconclusive; PLK1 PBD block: -11%; RORgamma inh: inconclusive; Sfp PPTase inh: -7%; ALDH1A1 block: 22µM*

Results for O=c1c(-c2ccco2)[n+]([O-])c2ccccc2n1OCc1ccccc1F ?
VP16 counter: 0%; PLK1 PBD block: inconclusive; RORgamma inh: 0%; Sfp PPTase inh: -5%; ALDH1A1 block: inconclusive

How did CC(=O)c1c(N2CCN(C)CC2)nc(=S)n(Cc2ccccc2)c1C do in these assays?
VP16 counter: -4%; PLK1 PBD block: -6%; RORgamma inh: -1%; Sfp PPTase inh: 16%; ALDH1A1 block: 5%

How did O=C(C1CCCO1)N1CCN(C(=S)Nc2ccc(Br)cc2)CC1 (centres undefined) do in these assays?
VP16 counter: 3%; PLK1 PBD block: -7%; RORgamma inh: -18%; Sfp PPTase inh: -6%

Results for COc1ccc(NCc2nc3ccccc3n2CCOc2ccc(C)cc2)cc1 ?
VP16 counter: inconclusive; PLK1 PBD block: -9%; RORgamma inh: 20µM*; Sfp PPTase inh: -9%; ALDH1A1 block: -12%

What do the screens show for `Oc1ccc(Br)cc1CNc1ccccn1`?
VP16 counter: 23%; PLK1 PBD block: 17µM*; RORgamma inh: 43%; Sfp PPTase inh: 13%

What do the screens show for `O=C(O)/C=C/C(=O)N1N=C(c2ccco2)CC1c1ccco1` (centres undefined)?
VP16 counter: 2%; PLK1 PBD block: -2%; RORgamma inh: 13%; Sfp PPTase inh: 16%

How did Cn1c(=O)c2c(nc(CN3CCC(C(N)=O)CC3)n2Cc2c(Cl)cccc2Cl)n(C)c1=O do in these assays?
VP16 counter: 1%; PLK1 PBD block: -7%; RORgamma inh: -38%; Sfp PPTase inh: -10%; ALDH1A1 block: 14µM*

Results for COCCCNC(=S)NNC(=O)c1ccccn1 ?
VP16 counter: 0%; PLK1 PBD block: -1%; RORgamma inh: 14µM*; Sfp PPTase inh: 6%; ALDH1A1 block: inconclusive

How did Cn1nnnc1SCC(=O)c1ccc2c(c1)OCCO2 do in these assays?
VP16 counter: -21%; PLK1 PBD block: -12%; RORgamma inh: 40%; Sfp PPTase inh: 10%; ALDH1A1 block: inconclusive

Results for CC(OC(=O)C1=COCCO1)C(=O)NC1CCCCC1 (centres undefined) ?
PLK1 PBD block: -10%

Results for Cc1ccc(N/N=C/c2c(O)cc(C)oc2=O)cc1 ?
VP16 counter: 0%; PLK1 PBD block: -8%; RORgamma inh: -18%; Sfp PPTase inh: 56µM*; ALDH1A1 block: inconclusive

What do the screens show for `COc1cc(/C=C2\SC(=S)N(NC(=O)c3ccncc3)C2=O)ccc1O`?
VP16 counter: -8%; PLK1 PBD block: 39%; RORgamma inh: -14%; Sfp PPTase inh: 5%

What do the screens show for `CC(=O)Nc1ccc(S(=O)(=O)N(C)CC(=O)OCC(=O)N2CCc3ccccc32)cc1`?
VP16 counter: 2%; PLK1 PBD block: -2%; RORgamma inh: -1%; Sfp PPTase inh: 3%; ALDH1A1 block: 8.9µM*

What do the screens show for `C=CCOc1ccc(CN(C)Cc2nc3cc(C(F)(F)F)ccc3c(=O)[nH]2)cc1`?
VP16 counter: inconclusive; PLK1 PBD block: 0%; RORgamma inh: 7.1µM*; Sfp PPTase inh: 5%; ALDH1A1 block: -14%
